PKM2 inh = blocks activity of human pyruvate kinase M2. AID 1634. 0.058% of 260,000 active. Potency, µM (doses to about 57.5 µM), for the others: at the top dose activity change, negative = inhibition, usual class: inhibitors. P14618. purified PKM2, ATP generation, Kinase-Glo luminescence; further: potency means the concentration at half of the fitted maximal effect; nearly all actives have a fitted effect of over 60% in size
Target sequence (P14618 whole entry, looked up): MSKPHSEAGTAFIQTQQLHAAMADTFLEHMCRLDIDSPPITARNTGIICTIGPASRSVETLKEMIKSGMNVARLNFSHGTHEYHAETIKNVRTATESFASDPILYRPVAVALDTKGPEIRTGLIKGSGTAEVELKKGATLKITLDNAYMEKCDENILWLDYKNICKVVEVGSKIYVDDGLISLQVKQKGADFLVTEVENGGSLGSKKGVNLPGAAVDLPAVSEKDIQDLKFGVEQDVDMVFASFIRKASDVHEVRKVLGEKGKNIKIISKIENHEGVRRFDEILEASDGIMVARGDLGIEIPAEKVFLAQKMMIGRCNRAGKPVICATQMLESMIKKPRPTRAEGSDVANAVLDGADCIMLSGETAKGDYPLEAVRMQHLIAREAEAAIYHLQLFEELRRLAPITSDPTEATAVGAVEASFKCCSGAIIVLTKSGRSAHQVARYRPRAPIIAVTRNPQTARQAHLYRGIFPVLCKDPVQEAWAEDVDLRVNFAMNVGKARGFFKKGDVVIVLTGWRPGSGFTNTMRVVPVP
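Coupled luciferase luminescence (Kinase-Glo) detects ATP generated from 0.1 mM ADP and 0.5 mM PEP in imidazole buffer pH 7.2 with KCl, MgCl2; 1 h at room temperature. Enzyme at intermediate activity; normalized to uninhibited and no-enzyme controls.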
PKM2 inh dose = PKM2 (human) inhibition, concentration-response confirmation | shares compounds with PKM2 inh | purified hPK-M2, Kinase-Glo ATP luminescence, 1 h | Potency, µM (doses to about 57.5 µM), for inactives: top-dose activity change, negative = inhibition, actives largely listed as inhibitors | 50% of 55 active | AID 2263
PKM2 FLuc cs = counter-screen for pyruvate kinase M2 inhibitors: firefly luciferase inhibition; shares compounds with PKM2 inh; Kinase-Glo firefly luciferase, luminescence, 8 min; Potency, µM (titrated, usually from 57.5 µM), inactives show at the highest dose activity, negative = inhibition, usual class: inhibitors; 30% of 55 active
PKM2 inh LDH = confirmation of human pyruvate kinase M2 inhibitors, coupled readout. Potency, µM (top dose mostly 57.5 µM), inactives show at the top dose activity change, negative = inhibition, hits mostly inhibitors. shares compounds with PKM2 inh. 55 tested, under 10 active. purified hPK-M2, LDH-coupled NADH fluorescence kinetic. AID 2267
* = called active by the depositor; ? = inconclusive; / = no result shown. This is one part of a sample in which hits are shown more often than they occur. The call rests on the fitted dose curve; in most records, active means well fitted curve in the direction sought with a large enough effect; inconclusive means small, poorly fitted or top-dose-only effect, or another doubt; inactive means no such curve, though single readings can be large; an effect the other way counts as inactive or inconclusive.

SMILES	PKM2 inh	others
Cc1ccc2nc(-c3ccncc3)c(Nc3ccccc3)n2c1	/	PKM2 inh dose=15.9%;PKM2 FLuc cs=-2.2%;PKM2 inh LDH=-0.7%
CN1CCCN(S(=O)(=O)c2ccc3ccccc3c2)CC1	92.3%
Cc1ccccc1S(=O)(=O)NCC1CCCO1 (stereo not given)	84.2%
Cc1ccccc1Nc1c(-c2ccc(Cl)s2)nc2ccccn12	/	PKM2 inh dose=4.9%;PKM2 FLuc cs=0.2%;PKM2 inh LDH=?
Cc1ccc(-n2cc(S(=O)(=O)c3ccc(C)cc3)[nH]c2=O)cc1	126.6%
Cc1nc(N/N=C/c2ccccn2)sc1C	7.94µM*	PKM2 inh dose=9.19µM*;PKM2 FLuc cs=5.17µM*;PKM2 inh LDH=-9.8%
COc1ccccc1C(CCN(Cc1ccccc1)C(C)=O)c1ccco1 (stereo not given)	42.7%
CCOc1ccc(-c2nnc(SCC(=O)Nc3cc(C)on3)o2)cc1	28.2%
Cc1cccc(NC(=S)N(CCN2CCOCC2)Cc2cc3cc4c(cc3[nH]c2=O)OCCO4)c1	32.1%
Cc1cc(NC(=O)CSc2nc3c(cc2C#N)CCCC3)no1	22.7%
Cc1ccc2nc(-c3cccs3)c(Nc3ccccc3)n2c1	/	PKM2 inh dose=2.8%;PKM2 FLuc cs=-4.2%;PKM2 inh LDH=-6.9%
COc1cccc(/C=N/NC(=O)c2cc3c(OC)cccc3[nH]2)c1O	17.4%
COc1cccc(NC(=O)CSc2ccccn2)c1	49.4%
COc1ccc(C(=O)Nc2cccc(OC)c2)cc1	?	PKM2 inh dose=?;PKM2 FLuc cs=?;PKM2 inh LDH=-9.6%
COc1ccc(S(=O)(=O)N2CCN(c3ccccc3)CC2)cc1	57.3%
CC(=O)N1N=C(c2ccc(C)o2)CC1c1cccc(F)c1 (stereo not given)	33.9%
COc1ccc(NC(=O)c2ccc(NC(=O)CSc3nccc(=O)[nH]3)cc2)cc1	32.0%
CCOc1ccc2nc(NS(=O)(=O)c3cccs3)sc2c1	58.1%
COc1cccc(/C=N/Nc2ncnc3c2[nH]c2ccc(C)cc23)c1OC	57.0%
CCOc1ccc(NC(=O)Nc2ccccc2C(N)=O)cc1	3.98µM*	PKM2 inh dose=9.19µM*;PKM2 FLuc cs=6.51µM*;PKM2 inh LDH=-1.5%
O=C(Nc1nc2ccccc2[nH]1)c1ccccc1F	8.91µM*	PKM2 inh dose=5.17µM*;PKM2 FLuc cs=4.11µM*;PKM2 inh LDH=-7.5%
C=CCc1cccc2cc(C(=O)Nc3ccc(S(=O)(=O)Nc4nnc(CC)s4)cc3)c(=O)oc12	39.0%
O=C1C(c2cc(=O)c3ccccc3[nH]2)=C(O)c2ccccc21	11.2µM*	PKM2 inh dose=16.3µM*;PKM2 FLuc cs=-12.9%;PKM2 inh LDH=?
O=C(NCCN1C(=O)S/C(=C\c2cccnc2)C1=O)C1=NN(c2ccccc2)C(=O)CC1	30.1%
O=C(OCCOc1cccc(Cl)c1)c1ccc2ncsc2c1	63.0%
SMILES	PKM2 inh	others
CC1=NN(c2nc3ccccc3[nH]2)C(=O)/C1=C/N(C)C	6.31µM*	PKM2 inh dose=2.31µM*;PKM2 FLuc cs=6.51µM*;PKM2 inh LDH=-6.4%
Cc1cc2[nH]c(=O)c(=O)[nH]c2cc1S(=O)(=O)Nc1ccccc1F	66.6%
COc1ccc(C(=O)Nc2c(C)cc(C)cc2C)cc1OC	-32.9%
COc1cccc(-n2nnc3c(=O)n(CC(=O)Nc4cc(C)on4)cnc32)c1	31.2%
O=C1C=CC(=O)N1CCCCCCN1C(=O)C=CC1=O	10µM*	PKM2 inh dose=6.51µM*;PKM2 FLuc cs=-0.8%;PKM2 inh LDH=-28.5%
Cc1ccc(NC(=O)c2ccc(Cl)c(N3C(=O)C=CC3=O)c2)cc1	119.4%
COc1ccc(S(=O)(=O)N2CCC(Nc3ccccc3Cl)CC2)cc1	36.9%
C=C1C(=O)C=C2CN(C(=O)c3ccccc3)[C@@](Cc3ccc(OC)cc3)(C(=O)OC)[C@@H]12	42.1%
CC(=O)Nc1ccc(SCC(=O)N2CCN(S(=O)(=O)c3ccccc3)CC2)cc1	31.0%
Cc1cccc(NS(=O)(=O)c2ccc3c(c2)oc(=O)n3C)c1C	52.2%
O=C(CCCc1c[nH]c2ccccc12)N1CCN(S(=O)(=O)c2cccs2)CC1	126.9%
C/C(=N\NC(=O)c1cccc(N/N=C(\C)c2cc(O)ccc2O)c1)c1cc(O)ccc1O	48.6%
COc1cc(C(=O)NCC(=O)N2CCN(S(=O)(=O)c3cc(C)ccc3C)CC2)cc(OC)c1OC	32.3%
COc1ccc(-n2c(=S)[nH]c3ncccc3c2=O)cc1	-0.3%
COc1ccc(-c2nc(C#N)c(NC(C)c3ccccc3)o2)cc1OC (stereo not given)	39.4%
CCN1C(=O)N/C(=C/c2ccc(C)o2)C1=O	39.9%
O=C(CSc1ccc(-c2cccs2)nn1)Nc1ccccc1	44.1%
Cc1cc(C)n(C(=O)c2cc3c(s2)CCCC3)n1	-9.7%
Cc1ccc(S(=O)(=O)NCCc2ccncc2)cc1C	34.2%
COC(=O)c1nc(N)sc1-c1ccc(Cl)c(Cl)c1	51.8%
Cc1ccn2c(NCc3ccco3)c(-c3ccccc3)nc2c1	/	PKM2 inh dose=-10.1%;PKM2 FLuc cs=1.0%;PKM2 inh LDH=?
Cc1ccc(SCC(=O)NC(=O)c2ccc(S(=O)(=O)N(C)C)cc2)cc1C	50.8%
O=C(O)CCn1cc(C2CC(c3ccccc3)=NN2c2ccccc2)c(-c2ccccc2)n1 (stereo not given)	35.4%
CCOC(=O)c1c(NC(=O)CSc2nc3cc(Cl)ccc3c(=O)n2Cc2ccco2)sc(C(=O)N(C)C)c1C	45.9%
C/C(=N\NC(=O)CSCc1ccccc1Cl)c1cc(O)ccc1O	59.4%
